The results in this text go back to the supplement of paper PMC4022240.

Holding throughout (test): peptide microarray binding signal (635 nm), min-max normalized on array (fraction of array maximum); higher = stronger binding
Experiment [1] addresses T1, HaloTag-ATRX ADD domain (163-292).
T1 chain: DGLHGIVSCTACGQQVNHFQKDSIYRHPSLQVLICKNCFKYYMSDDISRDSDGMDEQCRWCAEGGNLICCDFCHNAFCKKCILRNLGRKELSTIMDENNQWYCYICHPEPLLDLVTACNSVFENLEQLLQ
How it is done:
(§1)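 Histone 13-mer peptides were synthesized as cellulose conjugates with a C-terminal 20-atom PEG linker and printed in triplicate on nitrocellulose. The sequence given is the unmodified backbone; PTMs (Kme1/2/3, Kac, Sph/Tph, Rme/Rme2a/Rme2s, Rcit) are listed in the label and the 'peptide modifications' condition. Slides were probed at 4 °C for 1 h with biotin-labelled (HQ)5-HaloTag reader fusions (ATRX-ADD, ING2-PHD) then streptavidin-Alexa647, or with rabbit histone antibodies then anti-rabbit Alexa647. The mean 635 nm signal of the triplicate spots was scaled 0-1 between the lowest and highest values on each array.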

Experiment [2] addresses HaloTag-ING2 PHD (mouse Ing2 200-280). The method, then:
as §1

Experiment [3] addresses anti-H3K4me3 antibody ab8580. How it is done:
as §1

Experiment [4] deals with anti-H3K9me3 antibody ab8898. The method, then:
as §1

Setting [5] is: peptide region: H2B 1-13, peptide modifications: H2BK5ac H2BS6ph, binder concentration: 1:2,000 dilution.
The mark [6] stands for this setting: peptide region: H2B 1-13, peptide modifications: H2BK5ac H2BS6ph, binder concentration: 1:10,000 dilution.
Where [7] appears, read: peptide region: H2B 7-19, peptide modifications: H2BK11ac H2BK12ac H2BK15ac, binder concentration: 1:2,000 dilution.
[8] abbreviates: peptide region: H2B 7-19, peptide modifications: H2BK11ac H2BK12ac H2BK15ac, binder concentration: 1:10,000 dilution.
The mark [9] stands for this setting: peptide region: H2A 11-23, binder concentration: 1:2,000 dilution.
The mark [10] stands for this setting: peptide region: H2A 11-23, binder concentration: 1:10,000 dilution.
Where [11] appears, read: peptide region: H2B 1-13, peptide modifications: H2BK5ac H2BK11ac, binder concentration: 1:2,000 dilution.
[12] abbreviates: peptide region: H2B 1-13, peptide modifications: H2BK5ac H2BK11ac, binder concentration: 1:10,000 dilution.
Setting [13] is: peptide region: H2B 7-19, peptide modifications: H2BK11ac H2BK12ac H2BS14ph H2BK15ac, binder concentration: 1:2,000 dilution.
Where [14] appears, read: peptide region: H2B 7-19, peptide modifications: H2BK11ac H2BK12ac H2BS14ph H2BK15ac, binder concentration: 1:10,000 dilution.

± gives the standard deviation.

B1: H2B 1-13 P E P A Kac Sph A P A P K K G (peptide)
chain: PEPAKSAPAPKKG
On to B1, for which the “peptide microarray binding signal” value in experiment [1] (peptide region: H2B 1-13, peptide modifications: H2BK5ac H2BS6ph, binder concentration: 50 nM) stood at 0.00433 ± 0.00028; in experiment [1] (peptide region: H2B 1-13, peptide modifications: H2BK5ac H2BS6ph, binder concentration: 500 nM), 0.00467 ± 0.0018; in experiment [2] (peptide region: H2B 1-13, peptide modifications: H2BK5ac H2BS6ph, binder concentration: 10 nM), 0.00442 ± 0.0003; in experiment [2] (peptide region: H2B 1-13, peptide modifications: H2BK5ac H2BS6ph, binder concentration: 100 nM) it was 0.00872 ± 0.0029; in experiment [3] (setting [5]), 0.00217 ± 0.0016; in experiment [3] (setting [6]), 0.000628 ± 1.3e-05. The “peptide microarray binding signal” value turned out to be 0.000332 ± 2.6e-05 in experiment [4] (setting [5]) and 0.000865 ± 2.4e-05 in experiment [4] (setting [6]).

B2: H2B 7-19 A P A P Kac Kac G S Kac K A V T (peptide)
chain: APAPKKGSKKAVT
With B2, the “peptide microarray binding signal” value in experiment [1] (peptide region: H2B 7-19, peptide modifications: H2BK11ac H2BK12ac H2BK15ac, binder concentration: 50 nM) turned out to be 0.00809 ± 0.00032; in experiment [1] (peptide region: H2B 7-19, peptide modifications: H2BK11ac H2BK12ac H2BK15ac, binder concentration: 500 nM), 0.0163 ± 0.00026; in experiment [2] (peptide region: H2B 7-19, peptide modifications: H2BK11ac H2BK12ac H2BK15ac, binder concentration: 10 nM), 0.0198 ± 0.0062; in experiment [2] (peptide region: H2B 7-19, peptide modifications: H2BK11ac H2BK12ac H2BK15ac, binder concentration: 100 nM), 0.0125 ± 0.0012; in experiment [3] (setting [7]), 0.0168 ± 0.0011; in experiment [3] (setting [8]), 0.00325 ± 0.00019. The “peptide microarray binding signal” value in experiment [4] (setting [7]) is 0.00323 ± 0.00057; in experiment [4] (setting [8]), 0.00248 ± 0.00015.

B3: H2A 11-23 R A K A K T R S S R A G L (peptide)
chain: RAKAKTRSSRAGL
Regarding B3, the “peptide microarray binding signal” value in experiment [1] (peptide region: H2A 11-23, binder concentration: 50 nM) turned out to be 0.00404 ± 4.2e-05; in experiment [1] (peptide region: H2A 11-23, binder concentration: 500 nM), 0.00457 ± 5.4e-05; in experiment [2] (peptide region: H2A 11-23, binder concentration: 10 nM) it was 0.003462 ± 3.2e-05; in experiment [2] (peptide region: H2A 11-23, binder concentration: 100 nM), 0.00581 ± 0.00028; in experiment [3] (setting [9]), 0.00125 ± 0.0004; in experiment [3] (setting [10]) it was 0.000571. Besides, the figures for the “peptide microarray binding signal” value in experiment [4] (setting [9]) and in experiment [4] (setting [10]) were 0.000257 ± 2.7e-06 and 0.000692 ± 7.3e-06, respectively.

B4: H2B 1-13 P E P A Kac S A P A P Kac K G (peptide)
chain: PEPAKSAPAPKKG
With B4, the “peptide microarray binding signal” value in experiment [1] (peptide region: H2B 1-13, peptide modifications: H2BK5ac H2BK11ac, binder concentration: 50 nM) is 0.00439 ± 0.00015; in experiment [1] (peptide region: H2B 1-13, peptide modifications: H2BK5ac H2BK11ac, binder concentration: 500 nM), 0.00957 ± 0.00041; in experiment [2] (peptide region: H2B 1-13, peptide modifications: H2BK5ac H2BK11ac, binder concentration: 10 nM) it was 0.00853 ± 0.00038; in experiment [2] (peptide region: H2B 1-13, peptide modifications: H2BK5ac H2BK11ac, binder concentration: 100 nM), 0.0114 ± 0.0021; in experiment [3] (setting [11]) it was 0.00251 ± 0.0019; in experiment [3] (setting [12]) it was 0.00108 ± 3.8e-05. Besides, the “peptide microarray binding signal” value in experiment [4] (setting [11]) worked out at 0.00198 ± 0.00033; in experiment [4] (setting [12]), 0.00225 ± 0.0002.

B5: H2B 7-19 A P A P Kac Kac G Sph Kac K A V T (peptide)
chain: APAPKKGSKKAVT
For the molecule B5, the “peptide microarray binding signal” value in experiment [1] (peptide region: H2B 7-19, peptide modifications: H2BK11ac H2BK12ac H2BS14ph H2BK15ac, binder concentration: 50 nM) is 0.001661 ± 1.4e-05; in experiment [1] (peptide region: H2B 7-19, peptide modifications: H2BK11ac H2BK12ac H2BS14ph H2BK15ac, binder concentration: 500 nM), 0.00238 ± 7.1e-05; in experiment [2] (peptide region: H2B 7-19, peptide modifications: H2BK11ac H2BK12ac H2BS14ph H2BK15ac, binder concentration: 10 nM) it was 0.002447 ± 1.4e-05; in experiment [2] (peptide region: H2B 7-19, peptide modifications: H2BK11ac H2BK12ac H2BS14ph H2BK15ac, binder concentration: 100 nM), 0.000709; in experiment [3] (setting [13]), 0.000774 ± 0.00015; in experiment [3] (setting [14]), 0.000685 ± 7.2e-06. The “peptide microarray binding signal” value in experiment [4] (setting [13]) stood at 0.000242 ± 2.5e-06; in experiment [4] (setting [14]) it was 0.000461.
